The subject of this assay is Trypanosoma brucei. Nature of the assay: Trypanosoma brucei 72 hour study. The format is functional, organism-based. Details: scale not given: in the data most compounds retested in dose-response had high values.

Among all 66,000 compounds or so, about 960 (1.5%) showed an effect of 50% or more. The entries come from a sample that favours strong results as a whole.

In the case of `Cc1nnc([C@H]2C[C@@H]3CCN(Cc4ccc(C)o4)C[C@H]3O2)[nH]1.O=C(O)C(F)(F)F`, the “Percent Effect” value (30 µM, 30.03 µM) was -11.08%.
Regarding `COc1cc2c(cc1CN1CCn3c(CO)nnc3C1)CCC2.O=C(O)CC(O)(CC(=O)O)C(=O)O`, under “30.3 µM, […]”, the “Percent Effect” value is -66.2%.
On to `O=C(COCC1CC[C@H]2[C@H](CCN2c2ncccn2)O1)N1CCCC1.O=C(O)C(F)(F)F` (stereo partly specified), for which, for the setting “30 µM, 30.03 µM”, the “Percent Effect” value was -11.45%.
As for `O=C(COC[C@H]1CC[C@H]2[C@H](CCN2c2ncccn2)O1)N1CCCC1.O=C(O)C(F)(F)F`, the “Percent Effect” value (30 µM, 30.03 µM) was 52.31%.
For `O=C(COC[C@H]1CC[C@H]2[C@H](CCN2c2ccccn2)O1)N1CCCC1.O=C(O)C(F)(F)F`, for the setting “30 µM, 30.03 µM”, the “Percent Effect” value is -34.45%.
As for `O=C(CC1CC1)N1CCC2(CC1)CN(c1cccnc1)C(=O)CO2.O=C(O)C(F)(F)F`, the “Percent Effect” value (30.3 µM, […]) is on record as -59.01%.
With `CCOc1ncccc1C(=O)N1CCC(Nc2ccc(C)nn2)CC1`, the “Percent Effect” value was 1.842% (30.3 µM, […]) and -20.5% (10 mM, 10 mM as filed; unlikely as a test dose).
Consider `CN(C)S(=O)(=O)N1C[C@H]2C[C@H](C(=O)Nc3cccnc3)[C@@H](C1)O2`, for which the “Percent Effect” value (30.3 µM, […]) is listed as -739.2%.
In the case of `N#Cc1c(C2CC2)cc(-c2ccc(F)c(F)c2)nc1N`, the “Percent Effect” value (30.3 µM, […]) is on record as -90.74%.
Consider `COc1ccc(-c2cc(C3CC3)c(C#N)c(N)n2)cc1F`, for which the “Percent Effect” value (30.3 µM, […]) came to 93.34%.
With `N#Cc1c(C2CC2)cc(-c2ccc(O)cc2)nc1N`, the “Percent Effect” value (30 µM, 30.03 µM) came out at 17.72%.
Turning to `CN(C)CCO[C@@H]1CC[C@H]2[C@H]1OCCN2C(=O)c1ccc(F)cc1.O=C(O)C(F)(F)F`, the “Percent Effect” value (30.3 µM, […]) is reported as -19.82%.
On the same count and under the same terms, for `CN(C)c1cc(CNC(=O)Nc2ccc(N3CCCC3)nc2)ccn1` the value was 18.28%; for `O=C(CC1CCC2(CC1)CCN(Cc1cccnc1)CC2)N1CC=CC1.O=C(O)C(F)(F)F.O=C(O)C(F)(F)F`, -37.26%.
With `O=C(C1CCOC1)N1CCC2(CCN(Cc3nccs3)CC2)CC1` (stereo unspecified), the “Percent Effect” value (30 µM, 30.03 µM) amounted to 55.49%.
With `O=C(C1CCOC1)N1CCC2(CCN(Cc3nccs3)C2)CC1` (stereo unspecified), the “Percent Effect” value (30 µM, 30.03 µM) was determined as 6.218%.
On to `O=C(C1CCOCC1)N1CCC2(CCN(Cc3nccs3)CC2)CC1.O=C(O)C(F)(F)F`, for which the “Percent Effect” value (30 µM, 30.03 µM) is recorded as 11.85%.
As for `CCn1cc(C(=O)N2C[C@H]3C[C@H](Oc4ccccc4)C[C@H]3C2)cn1`, for the setting “30.3 µM, […]”, the “Percent Effect” value came to 7.287%.
With `CS(=O)(=O)NCc1nnc2n1CCN(Cc1ccccn1)C2`, the “Percent Effect” value (30.3 µM, […]) turned out to be 73.82%.
On the same count and under the same terms, under `CS(=O)(=O)NCc1nnc2n1CCN(Cc1cccnc1)C2` stands -308.6%.
On to `CS(=O)(=O)NCc1nnc2n1CCN(Cc1ccncc1)C2`, for which the “Percent Effect” value (30.3 µM, […]) was -346.7%.
`CC(C)=CCN1C(=O)[C@H]2CC[C@@H]1CN(c1ncccc1C(N)=O)C2`: the “Percent Effect” value (30 µM, 30.03 µM) is reported as 2.727%.
In the case of `CC1c2ncc(CNC(=O)C3CC3)n2CCN1Cc1nccs1.O=C(O)C(F)(F)F` (stereo unspecified), the “Percent Effect” value (30.3 µM, […]) was -11.04%.
In the case of `CC(C)(C)n1ncc2c(=O)[nH]c(N3CC(O)C3)nc21`, under “30 µM, 30.03 µM”, the “Percent Effect” value is 18.67%.
With `CN1CC(Nc2nc3c(cnn3C(C)(C)C)c(=O)[nH]2)CCC1=O` (stereo unspecified), under “30 µM, 30.03 µM”, the “Percent Effect” value is recorded as -21.89%.
Regarding `CC(C)(C)n1ncc2c(=O)[nH]c(NC3CC=CC3)nc21`, the “Percent Effect” value (30 µM, 30.03 µM) came to 100.8%.
With `Cc1ncc(CN2CCC(N(C)Cc3noc(C4CC4)n3)C2)s1` (stereo unspecified), for the setting “10 µM”, the “Percent Effect” value was -20.3%.
As for `CC(Cn1cccn1)NC(=O)NCc1cccnc1` (stereo unspecified), the “Percent Effect” value (10 µM) is given as -30.88%.
Regarding `O=C(O)C(c1ccc2c(c1)OCCO2)N1CCC(N2CCSCC2)CC1` (stereo unspecified), the “Percent Effect” value (30 µM, 30.03 µM) is -29.57%.
On to `Cc1nc(CN(C)CC2CCCN2c2cccnn2)nc2ccccc12` (stereo unspecified), for which the “Percent Effect” value (30.3 µM, […]) is given as 101.1%.
Regarding `CN(Cc1nc(N)c2ccccc2n1)CC1CCCN1c1cccnn1` (stereo unspecified), under “30 µM, 30.03 µM”, the “Percent Effect” value is recorded as 4.932%.
Same read-out and setting: under `Cc1nc2ccccc2nc1CN(C)CC1CCCN1c1cccnn1` (stereo unspecified) stands -12.68%.
Regarding `Cc1nn(C)c(N(C)C)c1CNCCOc1ccc2c(c1)OCO2.Cl`, the “Percent Effect” value (10 µM) is recorded as -62.44%.
Turning to `Cn1cc(CN2CCC(F)(F)C3(CCN(c4ccccn4)C3)C2)cn1.O=C(O)C(F)(F)F.O=C(O)C(F)(F)F` (stereo unspecified), the “Percent Effect” value (30.3 µM, […]) is listed as -14.43%.
Take `COc1cc(OC)cc(C2NC(=O)CN2Cc2ccc(Br)cc2)c1` (stereo unspecified): the “Percent Effect” value (30 µM, 30.03 µM) is -25.05%.
Take `Cc1ccc(CN2CCC3(CC2)CC(CC(=O)NC(C)C)CO3)s1.O=C(O)C(F)(F)F` (stereo unspecified): the “Percent Effect” value (30.3 µM, […]) is given as -52.98%.
On the same count and under the same terms, under `Cc1nc(C)c(C(=O)N2Cc3ccccc3OCC2CN(C)C)o1.Cl.Cl` (stereo unspecified) stands -20.04%.
Take `CC(C)c1ccc(C(CN)N2CCc3sccc3C2)cc1` (stereo unspecified): the “Percent Effect” value (30.3 µM, […]) came out at 99.87%.
`Cc1cnn(C2CN(Cc3nnc(C4CC4)o3)C2)c1`: the “Percent Effect” value (30.3 µM, […]) was determined as 93.44%.
For the compound `O=C(O)C(F)(F)F.c1ccc(N2CCCC3(COCCN(c4nccs4)C3)C2)nc1` (stereo unspecified), the “Percent Effect” value (30 µM, 30.03 µM) is reported as 23.77%.
With `CN(C)CCN1CCCC12CCN(Cc1nccn1C)CC2.O=C(O)C(F)(F)F.O=C(O)C(F)(F)F.O=C(O)C(F)(F)F`, under “30.3 µM, […]”, the “Percent Effect” value was -91.45%.
Turning to `CSc1nccc(N2CCC3(CCCN(Cc4cccc(C)c4)C3)C2)n1` (stereo unspecified), the “Percent Effect” value (30.3 µM, […]) is recorded as 99.66%.
As to `O=C(O)C(F)(F)F.O=C(O)C(F)(F)F.O=C([C@H]1C[C@H]2OCC[C@H]2N(Cc2ccccc2F)C1)N1CCCCO1`, the “Percent Effect” value (30.3 µM, […]) is -61.9%.
On to `Cc1[nH]nc(CCC(=O)N2CCc3ncnc(NCCO)c3CC2)c1C`, for which, for the setting “30 µM, 30.03 µM”, the “Percent Effect” value was -37%.
As for `O=C(c1ccc[nH]1)N1CCCC(c2cc(C(F)(F)F)[nH]n2)C1` (stereo unspecified), the “Percent Effect” value (30 µM, 30.03 µM) was 38.21%.
